Out of some 16,000 compounds screened, about 5,800 (36%) were called active. Another 23% or so got no clear call; they are omitted. Calls come from the whole dose curve; as a rule, active = well fitted curve in the direction sought with a large enough effect; inconclusive = small, poorly fitted or top-dose-only effect, or effect the other way; inactive = no such curve, though single readings can be large or run the other way. Some of the results follow.
target: Cytochrome P450 2C19 (Homo sapiens) (UniProt P33261); test: Cytochrome panel assay with activity outcomes; details: recombinant CYP, pro-luciferin dealkylation, luminescence, p450-cyp2c19; series mostly up to 57.1 µM; activity, negative = inhibition: at the top concentration
% is set by controls: 0 for no effect and ±100 for the full control effect.

Cytochrome P450 2C19 (Homo sapiens), sequence (P33261 whole entry, looked up): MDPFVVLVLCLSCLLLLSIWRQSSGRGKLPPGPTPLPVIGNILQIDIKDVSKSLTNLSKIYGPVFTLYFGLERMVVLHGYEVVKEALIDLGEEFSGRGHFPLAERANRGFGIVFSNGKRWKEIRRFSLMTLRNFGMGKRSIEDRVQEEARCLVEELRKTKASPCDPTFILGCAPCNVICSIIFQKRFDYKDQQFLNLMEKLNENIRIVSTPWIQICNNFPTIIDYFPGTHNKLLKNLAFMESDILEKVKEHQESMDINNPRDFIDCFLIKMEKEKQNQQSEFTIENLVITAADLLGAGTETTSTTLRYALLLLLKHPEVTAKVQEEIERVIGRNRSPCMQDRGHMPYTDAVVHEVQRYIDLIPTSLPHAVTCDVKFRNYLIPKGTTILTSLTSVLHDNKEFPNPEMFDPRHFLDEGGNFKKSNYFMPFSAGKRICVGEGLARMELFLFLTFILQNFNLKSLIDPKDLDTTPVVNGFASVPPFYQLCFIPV

AC50, active:
COc1ccc2c(Cl)c(C(=O)NCCCn3ccnc3)sc2c1Cl 0.794 µM
Cc1nn(CCc2n[nH]c(=S)n2-c2ccc(F)c(Cl)c2)c(C)c1[N+](=O)[O-] 14.1 µM
COc1ccc2nc(SCC(=O)Nc3ccc4c(c3)OCCO4)[nH]c2c1 10 µM
O=C1N(c2ccccc2)c2ccccc2C1(Cc1ccncc1)Cc1ccncc1 0.2 µM
CCOC(=O)c1cccc(NC(=O)COc2ccc([N+](=O)[O-])cc2)c1 3.55 µM
Cn1c(=N)c(S(=O)(=O)c2ccc(F)cc2)cc2c(=O)n3ccccc3nc21 11.2 µM
CC1CCN(C(=S)c2ccc(O)cc2)CC1 3.55 µM
C/C(=N\N1CCN(C2c3ccccc3-c3ccccc32)CC1)c1cccnc1 4.47 µM
COc1cnc(SCc2ccc(Cl)cc2)nc1Cl 1.58 µM
O=c1c2ccccc2nnn1CSc1ccc2c(c1)OCCO2 1.12 µM
Cc1ccc(C2C(=O)N(C3CCCC3)CC(=O)N2CC2COc3ccccc3O2)cc1 (centres undefined) 6.31 µM
Cc1ccc(C)c(N2CCN(C(=O)c3ccc4nc(-c5ccco5)c(-c5ccco5)nc4c3)CC2)c1 8.91 µM
COc1cc(/C=N/Nc2snc(SC)c2C#N)cc(OC)c1OC 14.1 µM
CC(C)Oc1ccc(N2CC(C(=O)OCC(=O)NCc3ccccc3)CC2=O)cc1 (centres undefined) 15.8 µM
COc1ccccc1-c1ccc2ncnc(NCc3ccccc3)c2c1 3.98 µM
COc1cnc(-c2ccccn2)nc1Oc1ccc(Cl)c2ccccc12 14.1 µM
COC(=O)c1ccc(Oc2cc(C)nc(-n3nc(C)cc3C)n2)cc1 7.94 µM
O=C1CC(N2CCOCC2)C(=O)N1c1cccc(Cl)c1 (centres undefined) 8.91 µM
CC(=O)c1c(C)[nH]c(C(=O)COc2ccc(C#N)cc2)c1C 8.91 µM
Cc1ccc(S(=O)(=O)Nc2cc(=O)[nH]c3c2CCC3)cc1 0.631 µM
COc1ccc(C(=O)NC(=S)NC(C)C)cc1Br 2.24 µM
CC1(C(=O)CSc2nc3ccccc3s2)CCC(=O)O1 (centres undefined) 11.2 µM
O=P(Cc1cc[n+]([O-])cc1)(c1ccccc1)c1ccccc1 15.8 µM
O=C1c2ccccc2NC(c2ccc(Cl)cc2Cl)N1O (centres undefined) 5.62 µM

AC50, inactive:
C[C@H](Nc1ncnc2sc3c(c12)CCC3)C(=O)O
COc1ccc(-c2nc3cnc(OC)nc3n(Cc3cccc(OC)c3)c2=O)cc1

activity, negative = inhibition, inactive:
Cc1c(NC(=S)N/N=C/c2ccc(O)cc2)c(=O)n(-c2ccccc2)n1C -16.2%
CCNc1ncc2nc(C)c(=O)n(CCC#N)c2n1 -8.35%
Cc1cc(CNC(=O)[C@H]2C[C@@H]2[C@H](NP(=O)(c2ccccc2)c2ccccc2)c2ccccc2)nn1C -41.1%
CCc1nnc(NC(=O)CCC(=O)N2CCN(c3ccccn3)CC2)s1 -16.9%
CCOC(=O)N1CCN(C(=O)c2ccc3c(=O)n(-c4ccc(OC)cc4)c(=S)[nH]c3c2)CC1 -5.12%
NS(=O)(=O)c1cccc2c1c([N+](=O)[O-])cc1[nH]c(=O)c(=O)[nH]c12 29.6%
Cc1cccc(OCCn2c(S(=O)(=O)O)nc3ccccc32)c1 -37.5%
Cc1noc(C)c1C(=O)N1CCC2(CCN(Cc3cc(C(F)(F)F)cc(C(F)(F)F)c3)CC2)CC1 -3.13%
O=C(O)c1ccccc1Nc1ccccc1 -23.6%
COCCNC(=O)c1onc(CSc2cccc(Cl)c2)c1C(=O)O 6.67%
CO/N=C\c1ccc(C(=O)N2[C@H](c3ccc(C)cc3)[C@@H](C)CC[C@H]2C(=O)OC)cc1 -39.6% [at 11.4 µM]
Cn1cccc1C(=O)N1CCC2(CC1)CN(Cc1ccc(C#N)cc1)C2 41.3%
Cc1cnc(CNc2ccnc(-c3cccc(NS(C)(=O)=O)c3)n2)cn1 -3.15%
FC(F)(F)c1nc2nc(Cl)c(Cl)nc2n1CCCN1CCOCC1 -10.6% [at 11.4 µM]
Nc1cc(C(=O)O)[nH]c(=O)n1 35.4% [at 11.4 µM]
NS(=O)(=O)c1ccc(N=Nc2ncccc2O)cc1 -17% [at 11.4 µM]
O=C(c1cnccn1)N1CCC[C@@]2(CCN(Cc3cc(C(F)(F)F)cc(C(F)(F)F)c3)C2)C1 -15.7%
CCN1CCCC1Cn1cnc2c([nH]c3ccc(C)cc32)c1=O (centres undefined) -42.8%
Cc1cccc(C)c1NC(=O)CCN1C(=O)C2C3CCC(C3)C2C1=O (centres undefined) 9.83%
COc1ncc2nc(-c3ccc(F)cc3)c(=O)n(CCc3ccccc3)c2n1 -5.58%
O=C(NCCN1CCCCC1)c1ccc(I)cc1 -38.6%
CCC(=O)NC(=S)Nc1ccc(S(=O)(=O)NC(C)=O)cc1 -19.2%
NC(=O)c1ccc[n+](CC(=O)OCCC23CC4CC(CC(C4)C2)C3)c1 -28.6%

From PubChem BioAssay AID1851 (National Center for Advancing Translational Sciences (NCATS), 2009)
